A selection follows.
Six1-Eya2 blk: inhibitors of human Six1/Eya2 interaction | AlphaScreen GST-Six1/His-Eya2 binding, biochemical; stronger effect = lower value | activity change, % (test concentration not listed) | 0.56% of 360,000 active; in the data active = activity change below about -65%; inconclusive = mostly about -30% to -63%
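Six1/Eya2 binding was read as AlphaScreen signal after compounds were pinned into GST-Six1 plus His-tagged Eya2 (5X stock 250/500 nM) in pH 8.0 Tris/NaCl/TCEP buffer, beads added, then incubated 1 h, 37 C, dark.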
TGFb inhibitor: inhibitors of TGF-b signaling. HepG2 CAGA-GFP TGF-b/SMAD3 reporter, GFP fluorescence, 18 h; TGF-beta stimulated, 500 pg/mL final. Potency, µM (highest dose often 46.1 µM), usual class: inhibitors. 1.2% of 410,000 active. AID 588855; also: nearly all actives have a fitted effect of over 65% in size
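Inhibition was scored as loss of TGF-beta-induced (500 pg/mL final, 18 hours, 37 degrees C) GFP in HEPG2 cells carrying a CAGA-GFP reporter, in DMEM with 1% FBS. Well GFP was summed per cell; Activity was normalised to unstimulated and stimulated DMSO wells, then concentration-response fitting.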
S2 tox: reduces viability in counter-screen for ATXN expression inhibitors; S2 cells (HEK-293 line with an ATXN2-luciferase reporter) viability, CellTiter-Fluor protease fluorescence, 24 h; Potency, µM (titrated, usually from 56.7 µM), usual class: cytotoxic; 0.49% of 400,000 active; AID 651635; also: nearly all actives have a fitted effect of over 40% in size
CtBP-E1A inh: inhibitors of CtBP/E1A interaction. AlphaScreen GST-E1A/His-CtBP binding, 1536-well; stronger effect = lower value. activity change, % (test concentration not listed). 0.49% of 340,000 active. AID 651724; in the data active = activity change below about -65%; inconclusive = mostly about -30% to -63%
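Protein mix (5X: 125 nM each GST-E1A, His-CtBP) was incubated with pinned compound 2 h at 37 deg C in dark, in 50 mM Tris pH 8.0 buffer with 300 mM NaCl. Glutathione donor and nickel acceptor beads followed; AlphaScreen signal read after 1 h.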
ATXN2 expr inh: inhibitors of ATXN2 expression. Potency, µM (titrated, usually from 57 µM), most hits filed as inhibitors. AID 1745845. HEK-293 ATXN2-luciferase reporter, luminescence, 24 h. 0.72% of 360,000 active; also: nearly all actives have a fitted effect of over 55% in size
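qHTS (up to 57 uM final) was run with 24 h compound exposure of reporter cells at 37 °C. Each well was multiplexed: SteadyGlo luminescence measured ATXN2-luciferase expression after a fluorogenic Gly-Phe-AFC viability readout (25 uM final).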
HepG2 viability: counter-screen for TGF-b inhibitors: cytotoxicity in HepG2 cells | Potency, µM (doses to about 46.1 µM), usual class: cytotoxic | HepG2 CAGA-GFP viability, ATP luminescence, 18 h | 0.76% of 410,000 active | AID 588856
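CellTiter-Glo luminescence gave cytotoxicity after 18 hours at 37 degrees C. The cells were HepG2 CAGA-GFP in 1% FBS DMEM, stimulated with 500 pg/mL TGF-beta after compound addition. %Activity was normalised to no-cell wells (complete cell-killing) and DMSO (no toxicity), and curves were fitted and classified.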
EBOV entry S4 rt: Ebola virus entry blockers, screen 4 ratio channel; shares compounds with ATXN2 expr inh; Ebola pseudovirus entry assay, ratio channel; AC50, µM; 79% of 170 active; AID 1117308; calls by dose curve
EBOV S4 blue: Ebola entry inhibition, blue channel, screen 4. shares compounds with ATXN2 expr inh. Ebola virus entry assay, blue channel fluorescence ratio; Channel: blue. calls only. 170 tested, under 10 active; call rule not given here
EBOV entry S4 grn: Ebola entry inhibition, green channel, screen 4 | shares compounds with ATXN2 expr inh | Ebola virus entry reporter assay, green fluorescence channel; Channel: green | calls only | 170 tested, under 10 active; call rule not given here
SKNSH spheroid: reduced viability of SK-N-SH 3D spheroids, orthogonal test; shares compounds with ATXN2 expr inh; SK-N-SH 3D spheroid viability, PI/Hoechst imaging, 72 h; Potency, µM (doses to about 30.7 µM), most hits filed as inhibitors; 70% of 65 active; AID 1347135
SJGBM2 3D viab: reduced viability of SJ-GBM2 3D spheroids, orthogonal test; shares compounds with ATXN2 expr inh; SJ-GBM2 3D spheroid viability, PI/Hoechst imaging, 72 h; 80% of 65 active; Potency, µM (top dose mostly 30.7 µM), most hits filed as inhibitors
Daoy 3D tox: Daoy 3D spheroid viability loss; shares compounds with ATXN2 expr inh; Daoy 3D spheroid viability, PI/Hoechst imaging, 72 h; Potency, µM (highest dose often 30.7 µM), actives largely listed as inhibitors; 50% of 65 active; AID 1347137
TC32 3D casp: TC32 spheroid caspase-3/7 activation, orthogonal screen. AID 1347138. 30% of 65 active. Potency, µM (series often up to 30.7 µM), usual class: inhibitors. TC32 3D spheroids, caspase-3/7 fluorescence imaging, 24 h. shares compounds with ATXN2 expr inh
TC32 3D tox: reduced viability of TC32 3D spheroids, orthogonal test; Potency, µM (doses to about 30.7 µM), hits mostly inhibitors; shares compounds with ATXN2 expr inh; 60% of 65 active; TC32 3D spheroid viability, PI/Hoechst imaging, 72 h
MG63 3D tox: MG-63 (6-TG R) 3D spheroid viability loss; shares compounds with ATXN2 expr inh; MG-63 (6-TG R) 3D spheroid viability, PI/Hoechst imaging, 72 h; AID 1347140; Potency, µM (highest dose often 30.7 µM), most hits filed as inhibitors; 50% of 65 active
RD spheroid: reduced viability of RD 3D spheroids, orthogonal test | shares compounds with ATXN2 expr inh | RD rhabdomyosarcoma 3D spheroid viability, PI/Hoechst imaging, 72 h | Potency, µM (top dose mostly 30.7 µM), actives largely listed as inhibitors | 50% of 65 active
A number is an active result; i = inactive; ? = inconclusive; nt = not tested or not shown; [ ] = dose if it differs, or a comment. Unless noted, calls follow the shape of the dose curve; as a rule, active = well fitted curve in the direction sought with a large enough effect; inconclusive = small, poorly fitted or top-dose-only effect, or another doubt; inactive = no such curve, though single readings can be large; an effect the other way counts as inactive or inconclusive.

SMILES	Six1-Eya2 blk	TGFb inhibitor	S2 tox	CtBP-E1A inh	ATXN2 expr inh	HepG2 viability	others
C#Cc1cccc(Nc2ncnc3cc(OCCOC)c(OCCOC)cc23)c1	nt	nt	?	nt	?	nt	EBOV entry S4 rt=i;EBOV S4 blue=i;EBOV entry S4 grn=i
CCc1ccc(-n2nc(C)c3c(C(=O)NCCc4ccc(OC)c(OC)c4)cc(C)nc32)cc1	nt	i	?	nt	i	i
Cc1c(P(=S)(c2ccccc2)c2ccccc2)[n+]2ccccc2n1CCc1ccccc1	nt	?	?	nt	?	i
COC(=O)C1=C(c2ccc(-c3ccccc3)c(F)c2)C[C@@H]2CC[C@H]1N2C(=O)NCCO	i	i	i	i	i	i
CC(C)C[C@H]1C(=O)N2CCC[C@@H]2[C@@]2(O)O[C@](NC(=O)[C@@H]3C=C4c5cccc6[nH]cc(c56)C[C@@H]4N(C)C3)(C(C)C)C(=O)N12	nt	nt	i	nt	nt	nt
CNC(=O)N1N=C(c2ccc(N)cc2)c2cc3c(cc2CC1C)OCO3 (stereo unspecified)	nt	nt	nt	nt	i	nt
O=C(/C=C/c1ccccc1)C1C(=O)c2ccccc2C1=O	i	i	i	i	i	i
C[C@H](N)[C@H](O)c1ccc(O)c(O)c1	nt	nt	?	nt	i	nt	EBOV entry S4 rt=i;EBOV S4 blue=i;EBOV entry S4 grn=i
NCC(=O)c1ccc(Br)cc1	nt	?	nt	nt	nt	i
NCC(=O)c1cccc([N+](=O)[O-])c1	nt	?	nt	nt	nt	i
Cc1c(Cl)cccc1NC(=O)NCCOCCn1c(=O)oc2ccccc21	nt	?	i	nt	i	i
COC(=O)C1=CCCN(C)C1	i	i	i	i	i	i	SKNSH spheroid=12.8µM;SJGBM2 3D viab=?;Daoy 3D tox=i;TC32 3D casp=?;TC32 3D tox=4.06µM;MG63 3D tox=i;RD spheroid=i
CN(C)NC(=O)CCC(=O)O	nt	nt	nt	nt	i	nt
CC(N)[C@H](O)c1ccc(O)c(O)c1 (stereo partly specified)	nt	i	nt	nt	nt	i
CN1CCCC(C(O)(c2ccccc2)c2ccccc2)C1 (stereo unspecified)	i	i	i	nt	nt	i
COC1CCC(OC2CC(C3(C)CCC4(CC(O)C(C)C(C(C)/C=C(\C)C(=O)C(C)CC(C)C(=O)O)O4)O3)OC3(OC(C4OC(O)(CO)C(C)CC4C)CC3C)C2C)OC1C (stereo unspecified)	i	?	nt	i	?	i
Cc1cccc(Cn2c(=O)n(Cc3ccc(C(=O)NC4CCN(Cc5ccccc5)CC4)cc3)c(=O)c3ccccc32)c1	nt	?	i	nt	i	i
Nc1cccc(NP(=O)(c2ccccc2)c2ccccc2)c1	i	i	i	nt	nt	i
COc1ccc(-c2cc(C(=O)N3CCN(c4ccccc4OC)CC3)c3cc(C(C)C)ccc3n2)cc1	nt	i	?	nt	?	i
O=C1CCC[C@@H]2[C@H]3CCCN4CCC[C@@H](CN12)[C@@H]34	nt	nt	nt	nt	i	nt
Cc1ccc([C@H]2C[C@H](n3cc(C4CC4)nn3)[C@@H](O)CN2Cc2cccs2)cc1	i	i	?	i	i	i
Cc1cc(C)c(N)cc1C	i	i	i	i	i	i
CCc1nc2c(OCc3ccc(C(F)(F)F)cc3)cccn2c1N(C)C(=O)C(C)C	i	i	?	i	?	i
CCN1CCN(C(=O)Cc2c(C)n(C(=O)c3ccc(Cl)cc3)c3ccc(OC)cc23)CC1	i	i	?	i	i	i
CC(=NCCCN1CCOCC1)c1c(O)n(Cc2ccccc2)c(=O)[nH]c1=O	i	i	i	i	i	i
SMILES	Six1-Eya2 blk	TGFb inhibitor	S2 tox	CtBP-E1A inh	ATXN2 expr inh	HepG2 viability	others
O=Cc1cn(Cc2ccccc2[N+](=O)[O-])c2ccccc12	i	?	i	i	i[11.3 µM]	i
CCN(CC)CCc1c[nH]c2ccccc12	nt	nt	i	nt	i	nt
NC[C@H](O)c1ccc(O)c(O)c1	?	i	i	i	i	i	EBOV entry S4 rt=i;EBOV S4 blue=i;EBOV entry S4 grn=i
CCOC1=C2[C@@H](CN(S(=O)(=O)c3ccccc3C)[C@H]2c2ccc(Cl)cc2)[C@H]2C(=O)NC(=O)[C@H]2C1	i	i	?	i	i	i
Cc1ccc(Cn2cc(C=O)c(-c3ccc(F)cc3)n2)cc1	i	i	i	i	i	i
COC(=O)C1=C(c2ccc(F)cc2OCc2ccccc2)C[C@@H]2CC[C@H]1N2C(=O)NCc1ccccc1	i	?	?	i	?	i
CC(=O)Nc1cccc(-c2ccnc3c2CC(C(=O)NCc2ccco2)O3)c1 (stereo unspecified)	i	i	i	i	i	i

Bioassay records (PubChem)
